A number with no mark means an inactive call. Inconclusive results are not listed. Activity calls are given as the source filed them. Unless noted, the call rests on the fitted dose curve; in most records, active means well fitted curve in the direction sought with a large enough effect; inconclusive means small, poorly fitted or top-dose-only effect, or another doubt; inactive means no such curve, though single readings can be large; an effect the other way counts as inactive or inconclusive.
Legend:
[1] = biological target: Cytochrome P450 1A2 (Homo sapiens) (UniProt P05177); assay: p450-cyp1a2 (AID 410; calls by dose curve; further: potency means the concentration at half of the fitted maximal effect)
Chain of Cytochrome P450 1A2 (Homo sapiens) (P05177 whole entry, looked up): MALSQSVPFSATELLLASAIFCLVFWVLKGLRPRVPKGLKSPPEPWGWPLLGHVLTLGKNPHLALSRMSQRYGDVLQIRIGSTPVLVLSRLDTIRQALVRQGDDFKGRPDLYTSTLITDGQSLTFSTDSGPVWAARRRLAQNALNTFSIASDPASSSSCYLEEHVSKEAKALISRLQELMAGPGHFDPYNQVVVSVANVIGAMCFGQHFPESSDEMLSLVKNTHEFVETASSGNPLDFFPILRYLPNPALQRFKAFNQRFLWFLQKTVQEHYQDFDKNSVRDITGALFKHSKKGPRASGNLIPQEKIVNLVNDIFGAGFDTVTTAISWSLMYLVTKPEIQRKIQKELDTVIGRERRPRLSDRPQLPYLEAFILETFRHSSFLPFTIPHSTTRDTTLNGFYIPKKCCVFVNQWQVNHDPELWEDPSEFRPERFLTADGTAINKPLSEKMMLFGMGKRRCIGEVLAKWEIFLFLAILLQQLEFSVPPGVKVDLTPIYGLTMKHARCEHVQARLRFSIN
Outline: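 Luminescent readout of luciferin formed from Luciferin-ME by human CYP1A2; data normalized against complete inhibition by 57 uM furafylline. Enzyme 20nM, substrate 100uM at Km, 100mM KPO4 buffer, 60 min reaction at room temperature.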

[2] = NFAT Signaling Pathway (AID 444; active means well fitted curve in either direction with a large enough effect, not every such curve was filed as active;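 further: carbachol stimulus at about its EC50 of 1 µM final; on the % scale 0 is the no-effect control and ±100 the full control effect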); details: Jurkat NFAT-bla M1, carbachol, beta-lactamase ratio, 5 h; at 17.2 µM (top of the series) unless noted
Outline: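 Jurkat cells with NFAT-driven β-lactamase reporter and co-expressed M1 receptor, stimulated with carbachol (final 1 uM, ~EC50), compound titration, 5 h at 37 °C. CCF4 loaded 1 h at RT; 460/530 nm ratio gave %activity and AC50.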

[3] = biological target: Glucocorticoid receptor (Homo sapiens) (UniProt P04150); assay: GR-GFP Redistribution (AID 450;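 active means compounds whose dose series gives a full or clear partial fitted curve of increased nuclear translocation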; further: potency means the concentration at half of the fitted maximal effect)
Chain of Glucocorticoid receptor (Homo sapiens) (P04150 whole entry, looked up, the tested form may be a part): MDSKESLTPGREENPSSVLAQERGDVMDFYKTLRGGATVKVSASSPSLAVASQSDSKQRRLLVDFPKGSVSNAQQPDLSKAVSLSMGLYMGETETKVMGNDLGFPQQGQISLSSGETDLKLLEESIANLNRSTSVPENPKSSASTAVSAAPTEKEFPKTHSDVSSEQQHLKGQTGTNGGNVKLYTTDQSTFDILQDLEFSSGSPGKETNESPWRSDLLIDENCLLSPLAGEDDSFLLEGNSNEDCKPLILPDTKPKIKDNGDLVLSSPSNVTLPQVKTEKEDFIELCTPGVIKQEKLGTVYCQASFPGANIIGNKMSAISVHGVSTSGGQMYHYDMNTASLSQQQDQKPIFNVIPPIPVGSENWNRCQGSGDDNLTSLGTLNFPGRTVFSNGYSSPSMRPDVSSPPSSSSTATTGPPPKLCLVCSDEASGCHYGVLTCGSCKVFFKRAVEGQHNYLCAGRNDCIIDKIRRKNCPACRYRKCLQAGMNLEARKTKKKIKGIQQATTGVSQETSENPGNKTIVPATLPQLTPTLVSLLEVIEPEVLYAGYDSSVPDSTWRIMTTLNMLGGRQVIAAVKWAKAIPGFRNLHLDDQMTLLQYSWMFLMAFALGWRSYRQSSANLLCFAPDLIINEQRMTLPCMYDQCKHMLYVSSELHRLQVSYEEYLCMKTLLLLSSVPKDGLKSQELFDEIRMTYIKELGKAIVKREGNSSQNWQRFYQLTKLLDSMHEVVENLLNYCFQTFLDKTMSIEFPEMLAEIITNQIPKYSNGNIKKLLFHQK

[4] = biological target: Glucocorticoid receptor (Homo sapiens) (UniProt P04150); assay: GR-EFC Redistribution (AID 451; calls by dose curve; further: potency means the concentration at half of the fitted maximal effect); details: CHO-K1 GR-EFC translocation, beta-gal luminescence, 2 h
Outline: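 CHO-K1 cells expressing nuclear EA and GR-ED fragments of b-gal; compounds titrated up to 46 uM final, 2 h at 37 C. GR nuclear translocation read as complemented b-gal luminescence after 1 h RT detection.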

[5] = biological target: 3',5'-cyclic-AMP phosphodiesterase 4B (Homo sapiens) (UniProt Q07343); assay: qHTS Assay for Inhibitors of PDE-IV (AID 607; active means well fitted activation curve with a large enough effect in the main read-out, with a control signal flat, not every such curve was filed as active; further: % of control where 0% means no effect)
Chain of 3',5'-cyclic-AMP phosphodiesterase 4B (Homo sapiens) (Q07343 whole entry, looked up): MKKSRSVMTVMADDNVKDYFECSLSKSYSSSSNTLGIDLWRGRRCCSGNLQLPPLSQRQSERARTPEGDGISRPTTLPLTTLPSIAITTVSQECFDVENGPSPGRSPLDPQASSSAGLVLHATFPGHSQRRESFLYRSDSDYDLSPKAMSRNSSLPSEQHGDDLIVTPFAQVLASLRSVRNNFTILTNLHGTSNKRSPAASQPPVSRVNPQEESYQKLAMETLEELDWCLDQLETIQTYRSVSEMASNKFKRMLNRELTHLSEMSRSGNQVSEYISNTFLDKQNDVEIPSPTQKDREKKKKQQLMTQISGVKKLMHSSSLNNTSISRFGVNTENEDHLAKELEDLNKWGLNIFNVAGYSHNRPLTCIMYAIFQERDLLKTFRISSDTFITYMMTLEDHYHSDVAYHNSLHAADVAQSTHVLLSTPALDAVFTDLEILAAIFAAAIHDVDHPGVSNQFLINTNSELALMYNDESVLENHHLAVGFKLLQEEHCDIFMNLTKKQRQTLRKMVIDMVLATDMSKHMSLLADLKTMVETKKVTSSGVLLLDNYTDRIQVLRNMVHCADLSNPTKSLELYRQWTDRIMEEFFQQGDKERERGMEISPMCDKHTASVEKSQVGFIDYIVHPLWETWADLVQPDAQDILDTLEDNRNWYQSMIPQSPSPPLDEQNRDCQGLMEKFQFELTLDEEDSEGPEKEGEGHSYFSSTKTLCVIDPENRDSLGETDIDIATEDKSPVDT
Outline: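 HEK293 ACTOne cells with CNG channel (1000/well), endogenous PDE4; membrane potential dye, compounds up to 22.9 uM final. Fluorescence Ex 535/Em 590; RO 20-1724 (100 uM final) as reference.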

[6] = biological target: Guanine nucleotide-binding protein G(i) subunit alpha-1 (Homo sapiens) (UniProt P63096); assay: qHTS Assay for Inhibitors of RGS12 GoLoco Motif Activity (Green Fluorophore) (AID 879);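 further: 0% = labeled peptide with Gαi1 and full inhibition = labeled peptide alone without protein; negative values mean loss of peptide binding seen as reduced polarization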
Chain of Guanine nucleotide-binding protein G(i) subunit alpha-1 (Homo sapiens) (P63096 whole entry, looked up): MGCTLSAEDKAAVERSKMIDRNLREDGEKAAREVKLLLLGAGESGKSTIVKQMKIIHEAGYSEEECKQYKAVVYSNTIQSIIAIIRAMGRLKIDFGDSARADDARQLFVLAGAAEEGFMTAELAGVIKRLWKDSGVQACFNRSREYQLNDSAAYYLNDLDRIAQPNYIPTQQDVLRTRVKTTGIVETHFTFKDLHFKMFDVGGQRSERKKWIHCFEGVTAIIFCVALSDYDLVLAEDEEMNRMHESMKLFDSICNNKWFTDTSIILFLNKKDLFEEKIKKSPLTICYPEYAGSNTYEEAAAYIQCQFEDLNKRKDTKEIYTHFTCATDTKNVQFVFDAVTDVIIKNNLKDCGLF
Outline: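 Fluorescence polarization assay: 50 nM Gαi1 with 10 nM FITC-labeled RGS12 GoLoco peptide in 10 mM Tris pH 7.5, 150 mM NaCl, 0.1 mM GDP, 0.05% NP40, 10 min at room temperature with compound.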

[7] = biological target: Cytochrome P450 2C9 (Homo sapiens) (UniProt P11712); assay: qHTS Assay for Inhibitors and Substrates of Cytochrome P450 2C9 (AID 883); further: on the % scale 0 is the no-effect control and ±100 the full control effect; nearly all actives have a fitted effect of over 60% in size
Chain of Cytochrome P450 2C9 (Homo sapiens) (P11712 whole entry, looked up): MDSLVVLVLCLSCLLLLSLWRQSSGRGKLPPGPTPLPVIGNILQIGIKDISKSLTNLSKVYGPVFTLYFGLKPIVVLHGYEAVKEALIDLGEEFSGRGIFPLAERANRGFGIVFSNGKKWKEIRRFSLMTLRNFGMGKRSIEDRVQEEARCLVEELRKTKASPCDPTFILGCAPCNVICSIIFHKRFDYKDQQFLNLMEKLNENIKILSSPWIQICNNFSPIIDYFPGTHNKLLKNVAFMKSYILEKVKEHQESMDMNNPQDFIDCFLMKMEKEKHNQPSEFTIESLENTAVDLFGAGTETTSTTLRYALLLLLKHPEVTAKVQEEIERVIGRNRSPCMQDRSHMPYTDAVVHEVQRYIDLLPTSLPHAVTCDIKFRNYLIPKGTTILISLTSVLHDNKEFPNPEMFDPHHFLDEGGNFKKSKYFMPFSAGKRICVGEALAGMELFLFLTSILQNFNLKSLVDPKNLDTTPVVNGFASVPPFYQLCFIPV
Outline: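 Human CYP2C9 (10nM) with Luciferin-H at 100uM (its KM) in 25mM KPO4; compound preincubated 10 min at 37C, then NADPH regeneration for 60 min at 37C. Luciferin read by luminescence after detection reagent; normalized to 57uM sulphaphenazole as full inhibition.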

[8] = biological target: Cytochrome P450 3A4 (Homo sapiens) (UniProt P08684); assay: qHTS Assay for Inhibitors and Substrates of Cytochrome P450 3A4 (AID 884); further: potency means the concentration at half of the fitted maximal effect; nearly all actives have a fitted effect of over 50% in size
Chain of Cytochrome P450 3A4 (Homo sapiens) (P08684 whole entry, looked up): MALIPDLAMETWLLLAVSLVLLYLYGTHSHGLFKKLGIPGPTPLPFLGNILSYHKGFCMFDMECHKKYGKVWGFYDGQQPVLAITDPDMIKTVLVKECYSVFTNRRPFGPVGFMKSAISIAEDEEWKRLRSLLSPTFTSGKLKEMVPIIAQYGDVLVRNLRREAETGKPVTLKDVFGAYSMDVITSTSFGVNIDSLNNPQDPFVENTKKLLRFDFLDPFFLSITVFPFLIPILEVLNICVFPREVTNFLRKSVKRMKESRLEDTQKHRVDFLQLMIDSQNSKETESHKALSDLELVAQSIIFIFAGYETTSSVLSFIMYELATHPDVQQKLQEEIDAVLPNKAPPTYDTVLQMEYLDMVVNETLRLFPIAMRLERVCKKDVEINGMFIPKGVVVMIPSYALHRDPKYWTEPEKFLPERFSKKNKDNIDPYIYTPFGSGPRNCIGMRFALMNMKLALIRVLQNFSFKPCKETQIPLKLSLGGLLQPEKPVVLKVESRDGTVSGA
Outline: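 20 nM human CYP3A4 with 25 uM Luciferin-PPXE (at KM) in 200 mM KPO4, preincubated 10 min with compound; NADPH regeneration started a 60 min RT reaction. Luciferin detected by luminescence, normalized to 57 uM ketoconazole as full inhibition.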

[9] = biological target: Cytochrome P450 3A4 (Homo sapiens) (UniProt P08684); assay: qHTS Assay for Activators of Cytochrome P450 3A4 (AID 885); further: nearly all actives have a fitted effect of over 65% in size
Outline: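 Human CYP3A4 (20 nM) with Luciferin-PPXE at 25 uM (its KM) in 200 mM KPO4; 10 min compound preincubation, then NADPH regeneration and 60 min reaction at RT. Luciferin read by luminescence; normalized to 57 uM ketoconazole full inhibition.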

[10] = biological target: Cytochrome P450 2C19 (Homo sapiens) (UniProt P33261); assay: qHTS Assay for Inhibitors and Substrates of Cytochrome P450 2C19 (AID 899); further: potency means the concentration at half of the fitted maximal effect; nearly all actives have a fitted effect of over 60% in size
Outline: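 5 nM human CYP2C19 with 10uM Luciferin-H EGE (at KM) in 50mM KPO4, compound preincubated 10 min at 37C, then NADPH regeneration for 60 min at 37C. Luciferin read by luminescence after detection reagent; normalized to 57uM ketoconazole as full inhibition.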

[11] = qHTS Assay for Identification of Small Molecule Agonists for Thrombopoietin (TPO) Signaling Pathway (AID 917); further: potency means the concentration at half of the fitted maximal effect
Outline: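 Murine Ba/F3 cells stably expressing human TPO receptor and a Glycoprotein IIb promoter–luciferase reporter were IL-3-starved overnight, then treated with compounds plus TPO (26 pM final, its EC50) for 24 hrs at 37 C; luminescence was read.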

[12] = qHTS Assay for Identification of Small Molecule Agonists for NFkB Signaling Pathway (AID 928; calls by dose curve); details: NFkB beta-lactamase reporter cells, blue/green ratio
Outline: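 ME-180 NFkB-bla cells carry a beta-lactamase reporter under an NFkB response element. Compound plus 10 pM TNF alpha (final) was applied for 5 hrs at 37 C. After 2 hrs with LiveBLAzer substrate, 460/530 nm emission was read at 405 nm excitation.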

[13] = biological target: Pyruvate kinase (Leishmania mexicana) (UniProt Q27686); assay: qHTS Validation Assay for Inhibitors of Leishmania Mexicana Pyruvate Kinase (AID 945); further: potency means the concentration at half of the fitted maximal effect
Chain of Pyruvate kinase (Leishmania mexicana) (Q27686 2-499 E452W): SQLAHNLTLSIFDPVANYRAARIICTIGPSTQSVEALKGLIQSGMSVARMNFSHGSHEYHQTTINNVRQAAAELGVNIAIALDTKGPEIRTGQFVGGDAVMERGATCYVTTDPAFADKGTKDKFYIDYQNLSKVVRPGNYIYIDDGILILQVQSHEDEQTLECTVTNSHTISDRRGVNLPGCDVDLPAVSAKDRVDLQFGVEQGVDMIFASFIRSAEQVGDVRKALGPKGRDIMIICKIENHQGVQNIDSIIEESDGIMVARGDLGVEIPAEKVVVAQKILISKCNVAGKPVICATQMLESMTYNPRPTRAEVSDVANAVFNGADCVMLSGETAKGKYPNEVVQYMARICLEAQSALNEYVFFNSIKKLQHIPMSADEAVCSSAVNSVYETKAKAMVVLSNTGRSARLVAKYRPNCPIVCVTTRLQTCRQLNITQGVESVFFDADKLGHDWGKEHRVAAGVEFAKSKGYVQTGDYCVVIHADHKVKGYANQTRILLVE
Outline: (§1)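 Compounds are tested as eight-point concentration series. Reactions contain 0.2 nM LmPYK E451W, 0.5 mM PEP, 0.1 mM ADP, 7 mM MgCl2 and 50 mM KCl at pH 7.2, run 1 h at room temperature, then read by PKLight luminescence.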

[14] = biological target: Pyruvate kinase PKM (Homo sapiens) (UniProt P14618); assay: qHTS Assay for Activators of Human Muscle Pyruvate Kinase (AID 954; active means well fitted curve in the direction sought with a large enough effect, not every such curve was filed as active;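 further: 0% = uninhibited enzyme and -100% = no enzyme or full thiadiazolimine inhibition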)
Chain of Pyruvate kinase PKM (Homo sapiens) (P14618 whole entry, looked up): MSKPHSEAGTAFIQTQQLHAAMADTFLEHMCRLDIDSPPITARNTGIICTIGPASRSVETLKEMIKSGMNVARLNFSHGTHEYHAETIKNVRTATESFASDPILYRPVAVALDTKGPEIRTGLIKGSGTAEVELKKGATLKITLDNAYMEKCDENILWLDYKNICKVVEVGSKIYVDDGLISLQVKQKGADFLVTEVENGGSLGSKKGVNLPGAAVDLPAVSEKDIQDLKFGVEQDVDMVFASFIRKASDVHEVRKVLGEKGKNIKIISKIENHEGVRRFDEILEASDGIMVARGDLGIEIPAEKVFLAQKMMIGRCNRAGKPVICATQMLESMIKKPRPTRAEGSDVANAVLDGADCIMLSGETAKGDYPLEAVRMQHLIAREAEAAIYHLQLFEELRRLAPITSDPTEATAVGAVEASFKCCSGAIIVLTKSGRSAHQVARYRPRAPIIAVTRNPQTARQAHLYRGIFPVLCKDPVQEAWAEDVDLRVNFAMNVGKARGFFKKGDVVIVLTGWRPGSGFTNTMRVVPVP
Outline: (§2)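 Purified human PKM2 (0.1 nM) with 0.5 mM PEP (Km) and 0.1 mM ADP in 50 mM imidazole pH 7.2, KCl, MgCl2, 1 h at room temperature; ATP formed read by coupled luciferase luminescence. Normalized to no-enzyme/110 uM thiadiazolimine inhibition; 0.3 nM enzyme column for activation.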

[15] = biological target: Pyruvate kinase PKM (Homo sapiens) (UniProt P14618); assay: qHTS Assay for Inhibitors of Human Muscle Pyruvate Kinase (AID 958)
Outline: as §2

[16] = biological target: Pyruvate kinase (Leishmania mexicana) (UniProt Q27686); assay: qHTS Validation Assay for Activators of Leishmania Mexicana Pyruvate Kinase (AID 959)
Outline: as §1

[17] = biological target: Alpha-galactosidase A (Homo sapiens) (UniProt P06280); assay: Counterscreen for Glucocerebrosidase Inhibitors: qHTS Assay for Human alpha-Galactosidase at pH 4.5 (AID 992); further: 0% is about no effect
Chain of Alpha-galactosidase A (Homo sapiens) (P06280 whole entry, looked up): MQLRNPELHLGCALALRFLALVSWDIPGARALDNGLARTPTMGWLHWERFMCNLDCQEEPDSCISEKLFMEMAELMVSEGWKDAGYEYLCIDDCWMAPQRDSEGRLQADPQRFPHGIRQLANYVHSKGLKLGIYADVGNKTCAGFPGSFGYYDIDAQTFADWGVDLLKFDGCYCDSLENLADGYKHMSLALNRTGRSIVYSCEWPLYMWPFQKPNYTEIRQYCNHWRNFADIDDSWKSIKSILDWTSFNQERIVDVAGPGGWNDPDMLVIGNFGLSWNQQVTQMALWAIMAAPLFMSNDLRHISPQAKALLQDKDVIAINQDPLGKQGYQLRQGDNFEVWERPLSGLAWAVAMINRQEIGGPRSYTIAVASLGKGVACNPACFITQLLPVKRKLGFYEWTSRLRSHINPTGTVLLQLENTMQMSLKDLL
Outline: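 Human enzyme (2 nM) with 80 uM 4-methylumbelliferyl alpha-D-galactopyranoside in 50 mM citric acid, 0.005% Tween-20, pH 4.5, 20 min at room temperature. Compounds 0.7 nM–77 uM; fluorescence Ex 365/Em 440 after pH 10 stop; AC50 from Hill fits.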

[18] = Stat Signaling Pathway (AID 446; active means well fitted curve in either direction with a large enough effect, not every such curve was filed as active;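 further: ME-180 cervical cancer cells given 40 pM IL-6 alongside compound; SIE-controlled beta-lactamase reporter measured as 460/530 nm FRET emission ratio; on the % scale 0 is the no-effect control and ±100 the full control effect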); details: ME-180 SIE beta-lactamase reporter, IL-6 stimulated, 5 h; at 17.2 µM (top of the series) unless noted
Outline: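 ME-180 cells carrying a SIE-driven beta-lactamase reporter are stimulated with 40 pM IL-6 for 5 h at 37C in the presence of compound. The 460/530 nm FRET substrate ratio is read after 2.5 h at RT. Data are normalised to 300 pM IL-6 and to 125 nM JAK inhibitor controls.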

[19] = biological target: Mitogen-activated protein kinase 10 (Mus musculus) (UniProt Q61831); assay: JNK3 AlphaScreen Assay (AID 530; active means well fitted curve in either direction with a large enough effect, not every such curve was filed as active;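 further: kinase came from lysate of stimulated human HepG2 cells; signal reports phosphorylation of biotinylated GST-cJun 1-79 at Ser73 with 10 µM ATP; on the % scale 0 is the no-effect control and ±100 the full control effect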)
Outline: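 Pre-activated (IL-1β/TNFα) JNK3 in HepG2 lysates phosphorylates biotin-GST-cJun(1-79), 10 uM ATP; anti-phospho-cJun(Ser73) AlphaScreen read at room temperature, pH 7.6 Tris buffer. Compounds pre-incubated 15 min as titrations.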

[20] = Confirmation and Secondary Assay for Modulators of Hemoglobin Beta Chain Splicing at IVS2 654 locus (AID 910);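 further: HeLa cells stably carrying EGFP split by mutant beta-globin IVS2-654 intron; % of control where 0% means no effect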
Outline: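 HeLa cells stably expressing EGFP interrupted by β-globin IVS2-654 intron, seeded overnight in Opti-MEM/2% FCS, then treated 2 days at 37 °C. Restored splicing read as total peak GFP intensity per well by laser scanning cytometry (488 nm excitation, 500–520 nm emission); 500 nM antisense PNA as control.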

Row | Compound | Potency [1] | activity change, negative = inhibition [2] | Potency [3] | Potency [4] | Potency [5] | outcome [6] | Potency [7] | Potency [8] | Potency [9] | Potency [10] | Potency [11] | Potency [12] | Potency [13] | outcome [14] | Potency [15] | Potency [16] | outcome [17] | activity, negative = inhibition [18] | Potency [19] | Potency [20]
1 | COc1ccc(NC(=O)/C=C\c2ccc(Cl)cc2)cc1 | 5.01 µM (active) | -10.1% [at 38 µM] | > 46 µM | > 46 µM | inactive | inactive | inactive | 25.1 µM (active) | inactive | 3.98 µM (active) | 0.316 µM (active) | 1.41 µM (active) | 10 µM (active) | inactive | 15.8 µM (active) | inactive | inactive | – | – | –
2 | FC(F)(F)c1ccccc1-c1nc(Nc2ccncc2)c2ccccc2n1 | 10 µM (active) | -8.21% [at 7.69 µM] | > 46 µM | > 46 µM | – | – | – | – | inactive | – | – | – | – | – | – | – | – | -14.6% [at 7.69 µM] | inactive | inactive
